# High-throughput results (PubChem)
# SMARCA2 activ: increases SMARCA2 function in MMTV reporter cells; MG213 cells, MMTV-luciferase reporter, dexamethasone, overnight; activation, % at 9.1 µM; actives 1% (n = 370,000); AID 652017; in the data active means activation above about 7.8%
# ABCB6 inh MLPCN: human ABCB6 transporter inhibition | K562-ABCB6 porphyrin accumulation, flow cytometry, 1 h; hits give low values | fluorescence ratio to DMSO, % at 10 µM | actives 0.19% (n = 360,000) | AID 602162;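 active means fluorescence ratio to DMSO below 75%, the collection mean minus 3 SD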;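 further: signal is porphyrin accumulated inside mitochondria; lower ratio means ABCB6 inhibition with less porphyrin fluorescence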
# MsrA inhibitor: inhibitors of bovine MsrA; purified bovine MsrA, absorbance read-out; inhibition, % at 15.5 µM; actives 0.75% (n = 360,000); in the data active means inhibition above about 4.5%
# bovine MsrA act: activates bovine MsrA enzyme | purified bovine MsrA, absorbance read-out | activation, % at 10.6 µM | actives 0.3% (n = 360,000); in the data active means activation above about 7.5%
# SMARCA2 conf: confirmation of SMARCA2 (BRM) function activators | MG213 cells, MMTV-luciferase with dexamethasone, luminescence, overnight; MG213 cells expressing E1A, Rb sequestered; DMSO wells 0%, reference activator 100% | actives 30% (n = 3,500) | shares compounds with SMARCA2 activ | activation, % at 9.1 µM;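 active means activation above its plate's cutoff, the mean activation of tested wells plus 3 SD, cut at about 7.9% in these data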
# GAL4-VP16 Luc: counter-screen for SMARCA2 activators: GAL4-VP16 luciferase reporter activation; AID 686939; shares compounds with SMARCA2 activ; actives 41% (n = 3,500); activation, % at 9.1 µM; HEK293 GAL4-VP16 pG5luc reporter, luciferase luminescence; scaled: DMSO wells 0%, SAHA wells 100%;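 active means activation above the solvent-only control well mean plus 3 SD, averaged across control plates, cut at about 5.2% in these data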
# A number is an active result; 0 = inactive; - = no result given. Most compounds without a hit are left out; they make up all but 2.1% or so of the library.
SMILES,SMARCA2 activ,ABCB6 inh MLPCN,MsrA inhibitor,bovine MsrA act,SMARCA2 conf,GAL4-VP16 Luc
O=C(CSc1nnc(-c2cccnc2)n1Cc1ccco1)Nc1cc(Cl)ccc1F,0,-,-,-,-,-
COCc1cccc(-c2csc(C(C)(NC(C)=O)c3ccc(OC)cc3)n2)c1 (stereo not drawn),0,0,0,0,-,-
CN1CCCC1CCNc1ccc2c(=O)c3ccccc3oc2c1 (stereo not drawn),11,0,0,0,14,8.9
COc1cc2nc(N(C)C)nc(N)c2cc1OC,13,0,0,0,28,0
O=C(CSc1nnnn1C1CCCC1)c1ccc2c(c1)OCCO2,8.3,0,0,0,0,5.4
